GALR2 ag: GALR2 (human) receptor agonism; O43603; 0.48% of 140,000 active; GALR2-expressing cells, agonist activation read-out; activation, % (concentration not given with the values); AID 803; in the data active means activation above about 5%, passing the limit was not always enough;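 further: 0% = vehicle buffer wells and 100% = reference agonist at full effect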
Target sequence (O43603 whole entry, looked up): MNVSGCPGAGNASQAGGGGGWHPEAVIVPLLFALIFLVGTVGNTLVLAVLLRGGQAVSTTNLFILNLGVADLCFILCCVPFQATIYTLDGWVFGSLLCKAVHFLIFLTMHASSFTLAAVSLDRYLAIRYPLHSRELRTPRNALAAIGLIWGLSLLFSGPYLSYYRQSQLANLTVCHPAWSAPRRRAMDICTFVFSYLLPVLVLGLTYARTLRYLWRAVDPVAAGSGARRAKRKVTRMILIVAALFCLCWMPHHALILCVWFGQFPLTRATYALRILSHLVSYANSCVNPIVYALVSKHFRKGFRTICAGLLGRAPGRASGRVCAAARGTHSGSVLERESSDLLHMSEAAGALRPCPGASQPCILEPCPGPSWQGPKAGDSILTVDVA
MRP reversal: MRP-mediated drug resistance reversal. H69AR cells + 2 uM doxorubicin, CellTiter-Glo, 72 h. differential viability (reversal), % at 10 µM. 0.04% of 85,000 active;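 active means viability drop by adding the cancer drug above about 55%, with treated viability meeting a 40% cutoff, limit read from the data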;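 further: viability without doxorubicin minus viability with 2 µM doxorubicin for each compound; larger differential means the compound sensitizes cells more to doxorubicin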
MRP-1 activ: activators of MRP-1. 0.61% of 140,000 active. H69AR cells + doxorubicin, viability rescue, CellTiter-Glo. viability increase, % at 10 µM;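 active means viability gain under doxorubicin at or above a set limit, the compound median plus 3 SD, cut at about 4.7% in these data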;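 further: MRP-1 overexpressing cells given doxorubicin 25 µM after compound pretreatment; 18-22 h compound pretreatment then 72 h with doxorubicin before readout; 0% = doxorubicin-only wells and 100% = vehicle-treated cells without doxorubicin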
GALR2 blocker: blocks the human galanin receptor 2; O43603; GALR2-expressing cells, antagonist mode; inhibition, % at 4 µM; 0.39% of 140,000 active; in the data active means inhibition above about 27%;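 further: cells stimulated with galanin 1-16 at roughly its EC80; 0% = agonist challenge control and 100% = basal control without agonist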
S1P2 antag: blocks the human S1P2 receptor; O95136; cell-based S1P2 antagonist assay, inhibition at 5 uM; inhibition, % at 5 µM; 0.21% of 97,000 active; in the data active means inhibition above about 45%;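 further: CRE beta-lactamase reporter cells expressing human S1P2 stimulated with S1P; 0% = agonist at EC80 alone and 100% = agonist plus reference antagonist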
Target sequence (O95136 whole entry, looked up): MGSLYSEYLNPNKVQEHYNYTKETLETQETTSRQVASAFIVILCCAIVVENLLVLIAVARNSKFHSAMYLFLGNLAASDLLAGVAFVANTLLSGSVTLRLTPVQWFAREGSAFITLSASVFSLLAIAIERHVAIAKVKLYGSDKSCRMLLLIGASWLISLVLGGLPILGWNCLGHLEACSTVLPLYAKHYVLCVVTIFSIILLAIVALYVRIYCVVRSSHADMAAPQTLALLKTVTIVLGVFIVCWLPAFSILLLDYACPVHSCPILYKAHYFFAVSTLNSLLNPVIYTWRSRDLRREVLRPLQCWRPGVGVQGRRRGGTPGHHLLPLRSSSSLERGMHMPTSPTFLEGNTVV
S1P2 agonist: S1P2 (human) receptor agonism; O95136; S1P2-expressing cell line, agonist reporter read-out; activation, % at 4.5 µM; 0.46% of 97,000 active; AID 729; in the data active means activation above about 16%;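 further: 0% = vehicle low control and 100% = maximal reference agonist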
* marks the source's active call; other numbers are inactive results; nt = no result given. A selection: hits, their analogues and other compounds. The true share with any hit is near 1.8%.

SMILES | GALR2 ag | MRP reversal | MRP-1 activ | GALR2 blocker | S1P2 antag | S1P2 agonist
Nc1nsc2ccccc12 | -2.1 | nt | -7.0 | 50.3* | 49.5* | -2.8
Cc1cc2n(n1)SC(Nc1cc(Cl)ccc1Cl)N2 (stereo not given) | 0.3 | -6.7 | -5.7 | 2.6 | -1.4 | -3.2
COc1ccc(N2C(=O)CC(N3CCC(O)(c4cccc(C(F)(F)F)c4)CC3)C2=O)cc1 (stereo not given) | -1.6 | nt | 6.5* | 6.0 | 5.2 | -7.2
Cc1cccc(N(CC(=O)NCCC2=CCCCC2)S(C)(=O)=O)c1C | -0.9 | 17.0 | -0.1 | -16.6 | 15.2 | -4.9
CC(C)n1c(SCC(=O)Nc2nc3ccccc3s2)nc2c1c(=O)n(C)c(=O)n2C | -1.8 | -16.8 | -4.2 | -5.8 | -38.3 | 18.8*
CN1C(=O)N(S(=O)(=O)c2ccc(F)c(F)c2F)C(=O)C1(C)C | -1.2 | 4.0 | -1.7 | 11.0 | 4.0 | -7.2
CC(C)(C)C1=C(C#N)C(c2cc3c(cc2Br)OCO3)C(C#N)=C(N)O1 (stereo not given) | nt | -27.7 | nt | nt | nt | nt
CC(C)Cc1nc2sc3c(NCc4ccco4)ncnc3c2c2c1COC(C)(C)C2 | -0.7 | nt | -3.4 | -8.3 | -64.2 | 1.4
O=C1c2ccsc2SCCN1Cc1c(Cl)cccc1Cl | -1.8 | 8.9 | 7.0* | 6.8 | -9.0 | -6.5
CCc1ccc(NC(=O)C2(c3ccccc3)CC2(Cl)Cl)cc1 (stereo not given) | -1.8 | nt | -2.8 | 4.9 | 4.0 | 25.2*
O=C(CC1C(=O)N(c2ccccc2)C(=S)N1c1ccccc1)c1ccc(Br)cc1 (stereo not given) | 0.3 | nt | 4.7* | 0.1 | nt | nt
COc1ccc(C2CC(c3c(O)cc(C)oc3=O)=NCCS2)c(OC)c1 (stereo not given) | 0.4 | -17.4 | -2.5 | 27.7* | nt | nt
O=C(NNC(=O)c1ccco1)c1cccc([N+](=O)[O-])c1 | -2.2 | nt | -1.4 | 2.0 | 2.3 | -3.4
CC(C)(C)C(=O)NCCN1CCN(C(=O)C(C)(C)C)CC1 | -1.8 | 1.2 | -0.8 | 3.0 | 7.5 | -4.3
C=CCOc1ccc(CNc2ccc(NC(=O)CC(C)C)cc2)cc1OC | -0.1 | nt | 17.7* | 5.0 | nt | nt
CCc1nnc(NC(=O)CSc2nc3cccnc3n2C2CCCCC2)s1 | -1.7 | 22.6 | 4.8* | 0.2 | -3.7 | -0.5
O=C(O)CSc1nnc(Cn2cnc3ccccc32)n1CCc1ccccc1 | -0.2 | 3.2 | -0.4 | 5.8 | 6.8 | -16.6
CCc1ccc(-c2nc(NC(=S)NC(=O)c3cccs3)sc2C)cc1 | -2.3 | nt | -3.4 | -4.0 | -4.5 | 17.2*
CCOC(=O)N1CCC(N2C(=O)c3ccccc3C2Nc2c(C)cccc2C)CC1 (stereo not given) | 0.7 | 20.4 | -0.9 | -2.3 | 15.2 | -2.5
c1ccc(-c2cc3n(c2)CCc2ccccc2-3)cc1 | -0.8 | -24.1 | -6.8 | 7.1 | 12.6 | -2.5
O=C(/C=C/c1cn(CC(O)CN2CCCCC2)c2ccccc12)c1cccs1 (stereo not given) | 0.1 | nt | -4.7 | 8.7 | nt | nt
C=CCN(C(=O)CCC(=O)O)C1CC(=O)N(c2ccc(OCCC)cc2)C1=O (stereo not given) | -0.1 | -3.9 | 0.5 | -1.1 | nt | nt
CCCOC(=O)c1ccc(-c2ccc(C=O)o2)cc1 | -0.3 | nt | 1.3 | 0.2 | nt | nt
Cc1ccc(OCCCCn2ccnc2)c(Cl)c1 | -3.1 | 0.3 | 0.7 | -2.6 | 0.0 | -5.0
N#C/C(=C\c1c(N2CCC(C(N)=O)CC2)nc2ccccn2c1=O)C(=O)NCc1ccco1 | -0.3 | nt | -2.2 | 2.4 | nt | nt
SMILES | GALR2 ag | MRP reversal | MRP-1 activ | GALR2 blocker | S1P2 antag | S1P2 agonist
CC(Oc1ccc(Cl)cc1Cl)c1nc(-c2ccc(NC(=O)c3ccccn3)cc2)no1 (stereo not given) | -1.9 | -21.5 | -4.1 | 1.7 | -9.9 | -4.9
O=C(NNC(=S)NC1CCCCC1)c1sc2ccccc2c1Cl | 0.2 | nt | -1.7 | 8.5 | nt | nt
Cc1cccc(NC(=O)Nc2ccc(C#N)cc2)n1 | -3.2 | -2.2 | -3.9 | 37.8* | nt | nt
Cc1nc2sc3c(NCc4ccco4)ncnc3c2c2c1COC(C)(C)C2 | -1.6 | nt | -1.4 | -13.5 | -34.1 | 26.5*
C=CCOc1ccc(CNc2nn[nH]n2)cc1OC | -1.4 | nt | -1.9 | 1.8 | -4.8 | 0.1
CCCCNC(=O)c1cc2c(=O)n3cccc(C)c3nc2n(Cc2ccccc2)c1=N | 7.7* | 5.5 | -5.5 | 3.9 | nt | nt
COc1cccc(Cn2c(N)c(C#N)c3nc4ccccc4nc32)c1OC | 3.9 | -10.0 | -1.6 | -14.6 | -37.2 | 24.1*
CCN(CC)c1ccc(-c2nn3c(-c4n[nH]c5c4CCC5)nnc3s2)cc1 | 6.3* | -26.3 | -3.7 | 4.0 | 2.7 | -0.8
CCOc1ccc(NC(=O)Nc2cc(-c3ccccc3)sc2C(=O)OC)cc1 | -0.9 | nt | 6.1* | 0.7 | nt | nt
CN(C)c1cccc(C(=O)Nc2ccc(N3CCOCC3)cc2)c1 | -1.7 | nt | 0.5 | 0.5 | -3.1 | -2.4
COC(=O)Cn1c(=NC(=O)c2sc3ccccc3c2Cl)sc2cc(S(N)(=O)=O)ccc21 | 0.0 | nt | -2.9 | 0.9 | nt | nt
O=C(COC(=O)c1c(Cl)cccc1Cl)Nc1cc(Cl)ccc1Oc1ccccc1 | -0.8 | nt | 6.6* | -10.6 | nt | nt
O=C(CC1C(=O)N(c2ccccc2)C(=S)N1c1ccccc1)c1ccccc1 (stereo not given) | 0.3 | nt | -1.6 | 4.2 | nt | nt
c1ccc(Oc2cc(-n3cncn3)ncn2)cc1 | -0.8 | nt | -0.8 | -8.4 | nt | nt
Cc1c(C(=O)N/N=C/c2ccc(N(C)C)cc2)[nH]c2ccc(Cl)cc12 | 6.4* | nt | -0.5 | 4.4 | nt | nt
COC(=O)c1ccccc1NC(=O)c1cccs1 | -1.2 | 56.1* | -1.3 | -4.7 | -28.9 | 1.2
C/C=C(/C)C(=O)OC1c2c(ccc3ccc(=O)oc23)OC(C)(C)C1OC(C)=O (stereo not given) | 0.0 | -18.6 | -2.0 | -1.5 | -5.1 | 20.2*
Cc1cccc(C(=O)c2cnc3ccccc3c2-c2ccccc2)c1 | -0.8 | nt | 5.0* | -12.2 | -12.5 | -3.7
Cc1nc(=O)c(-c2ccccc2)c(C)n1-c1ccc(O)cc1 | -1.0 | 3.0 | 5.3* | -13.3 | -17.7 | -2.2
CS(=O)(=O)c1ncc(Cl)c(C(=O)Nc2ccc(N3CCOCC3)cc2)n1 | -1.5 | -0.1 | -0.4 | 28.8* | nt | nt
Cc1cccc2cc(CN(Cc3ccco3)S(=O)(=O)c3ccc4c(c3)OCCO4)c(=O)[nH]c12 | -1.2 | 5.2 | 11.2* | 3.4 | 9.0 | -4.8
C=CCc1cccc2cc(C(=O)NCc3cccnc3)c(=O)oc12 | -0.3 | -2.9 | -1.2 | 0.1 | nt | nt
C/C(Cn1nc([N+](=O)[O-])cc1C)=N\NC(=O)c1ccc(C(C)(C)C)cc1 | -1.7 | nt | -0.2 | -7.6 | -13.5 | -6.2
COc1cc(-c2cc(-c3ccccc3)nc(SCC(=O)Nc3nccs3)c2C#N)cc(OC)c1OC | -1.0 | nt | -3.8 | -3.2 | -23.1 | 30.9*
CC(C)c1nnc(NC(=O)CSc2ncn[nH]2)s1 | -2.1 | -9.1 | 4.8* | 7.8 | 7.4 | -10.3
Cc1ccc(NC(=O)CCSc2nnnn2-c2ccc3c(c2)OCO3)cc1C | -2.7 | 14.1 | 6.2* | 9.8 | 11.0 | -0.3

Bioassay records deposited in PubChem by several laboratories.
